Our source for the growth values is PubChem BioAssay (NCI).

This is part of a sample that, as a whole, favours compounds with a hit. Of some 83,000 tested, about 20% had one in any assay.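 Compound tested at a single concentration for 48 hours in 96-well plates; a percent growth value below 10 was scored as active.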 Activity calls are given as the source filed them.

This assay relates to IGROV1 ovarian. Briefly: NCI-60 one-dose screen, 48 h (100 = growth as untreated, 0 = no growth, -100 = all killed). Conditions: 10 µM.
On to `CN(C)CCN(Cc1ccccc1)c1ccc2ccccc2n1`, for which the growth was 95.1% (inactive).

As to `CCN(CC)CCOc1cccc2c1C(=O)c1cccc(OCCN(CC)CC)c1C2=O`, the growth was 33.9% (inactive).

For `O=C(NCCCNS(=O)(=O)c1ccc(Cl)cc1)Nc1ccc(-n2cc(-c3ccncc3)c(-c3ccc(Cl)c(O)c3)n2)cc1`, the growth was 62% (inactive).

In the case of `C1CN(CC2CCC(CN3CCOCC3)O2)CCO1` (centres undefined), the growth is 108% (inactive).

Regarding `NC(N)=N/N=C(\c1ccccc1)C(O)c1ccccc1` (centres undefined), the growth was 100% (inactive).

Take `N#CC1=C(N)Oc2cc(N)ccc2C1c1cccnc1` (centres undefined): the growth is 101% (inactive).

Regarding `CCOC(=O)c1cc(C(=O)c2cc(OC)cc(OC)c2)n2nc(C)ccc12`, the growth is 44.8% (inactive).

As for `COc1cc(C)ccc1Oc1nc(Nc2ccc(N3CCOCC3)cc2)ncc1NC(=O)Nc1cc(C(F)(F)F)cc(C(F)(F)F)c1`, the growth is 64% (inactive).

For the compound `COc1ccc(/C=C2\CCCC3C2=Nc2ccccc2NC3c2ccc(OC)cc2)cc1` (centres undefined), the growth was 96.6% (inactive).

As for `CCN(CC)CC(=O)N(CC)c1ccc(C)c(Cl)c1`, the growth is 101% (inactive).

For the compound `O=C(CC(CC(=O)c1ccccc1)c1ccccc1O)c1ccccc1`, the growth was 101% (inactive).

Take `C=C(C)[C@@H]1CC[C@]2(COCCC#N)CC[C@]3(C)[C@H](CC[C@@H]4[C@@]5(C)Cc6c([nH]c7ccccc67)C(C)(C)[C@@H]5CC[C@]43C)[C@@H]12`: the growth was 105% (inactive).

Take `Fc1ccc2[nH]cc(-c3nc(-c4ccsc4)cs3)c2c1`: the growth was 85.7% (inactive).

With `COc1cc(-c2nn(-c3cccc(NC(=O)CCN4CCN(Cc5ccccc5)CC4)c3)cc2-c2ccncc2)ccc1Cl`, the growth was 31.9% (inactive).
